Most compounds without a hit are left out; they make up all but 2.3% or so of the library.
PLC-beta3 inh: PLC-beta3 (human) inhibition, primary screen; Q01970; Purified PLC-beta3, fluorogenic substrate, fluorescence; inhibition, % at 12.2 µM; 370,000 compounds, 0.18% hits; AID 720704; in the data active means inhibition above about 11%
LEDGF integ inh: blocks HIV-1 LEDGF/p75-dependent DNA integration | TR-FRET IN-LEDGF/p75 DNA integration, Eu/Cy5 | inhibition, % at 3.7 µM | 370,000 compounds, 0.64% hits | AID 743269;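 active means inhibition above the screen-wide mean plus 3 SD, cut at about 13% in these data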;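 further: signal is the Cy5 over europium emission ratio at 671 and 618 nm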
PLC-gamma1 inh: PLC-gamma1 (human) inhibition, primary screen; P19174; purified PLC-gamma1, fluorogenic substrate, fluorescence; inhibition, % at 12.2 µM; 370,000 compounds, 0.84% hits; in the data active means inhibition above about 9.5%
UHRF1 MBD2 ctr: human UHRF1 methylated DNA binding inhibitors; Q96T88; UHRF1 binding to methylated oligo, TR-FRET; inhibition, % at 4.4 µM; 370,000 compounds, 0.75% hits; in the data active means inhibition above about 21%;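 further: UHRF1 SRA domain binding a hemimethylated CpG hairpin DNA probe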
MBD2 inh: inhibitors of human MBD2 binding to methylated oligonucleotide. inhibition, % at 4.4 µM. Q9UBB5. AID 686964. 370,000 compounds, 0.31% hits. TR-FRET; in the data active means inhibition above about 13%
IN multimer act: counter-screen for LEDGF/p75 integration inhibitors: HIV-1 integrase multimerization activators. activation, % at 7.7 µM. shares compounds with LEDGF integ inh. AID 1053131. TR-FRET HIV-1 integrase multimerization, biochemical. 2,000 compounds, 17% hits; in the data active means activation above about 8.9%
TRFRET interf: optically interferes with TR-FRET readout in LEDGF counter-screen. AID 1053135. inhibition, % at 7.7 µM. 2,000 tested, under 10 active. shares compounds with LEDGF integ inh. TR-FRET optical interference counterscreen, HIV-1 IN multimerization;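 active means inhibition above the mean over all tested compounds plus 3 SD, which no compound reached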
LEDGF integ conf: confirmation of HIV-1 LEDGF/p75-dependent integration inhibitors; shares compounds with LEDGF integ inh; TR-FRET LEDGF/p75-dependent HIV-1 integration, biochemical; inhibition, % at 3.7 µM; 2,000 compounds, 36% hits; in the data active means inhibition above about 14%
Each line names hits and unclear results; the compound was inactive in the other large screens (follow-up assays come after a bar, where shown).

O=C1C=C(N2CCOCC2)c2ccccc2C1=O	LEDGF integ inh 22 | IN multimer act inactive | TRFRET interf inactive | LEDGF integ conf 72
CN(C)S(=O)(=O)c1cccc(NC(=S)N/N=C/c2ccc(O)c(O)c2O)c1	LEDGF integ inh 55 | IN multimer act 19 | TRFRET interf inactive | LEDGF integ conf 41
COC(=O)[C@]12C[C@H](CC(=O)NCc3cccc4ccccc34)C(=O)N(Cc3ccco3)C1=C[C@H](C1CCCC1)O[C@@H]2C	none
CCCCNC(=O)C[C@@H]1C(=O)N(Cc2ccc(OC)cc2)/C2=C/CCCCC[C@@]21C(=O)OCC	none
CN1C/C(=C/c2ccccc2)N2C(=O)C[C@@H](c3ccccc3)N=C12	none
COC(=O)Cc1ccc(NC(=S)Nc2ccc(N3CCOCC3)cc2)cc1	LEDGF integ inh 14 | IN multimer act inactive | TRFRET interf inactive | LEDGF integ conf inactive
Cc1cccc(OCc2nc(-c3cccnc3)no2)c1	none
NC(c1csc(Nc2ccccn2)n1)c1ccccc1Cl (centres undefined)	LEDGF integ inh 15 | IN multimer act inactive | TRFRET interf inactive | LEDGF integ conf inactive
C=CCSc1nc2sc3c(c2c(=O)n1-c1ccc(C)cc1)CCN(C)C3	LEDGF integ inh 34 | IN multimer act inactive | TRFRET interf inactive | LEDGF integ conf inactive
COc1ccc(CNCC#Cc2ccccc2)c(OC)c1	none
CC(=O)Nc1ccc(NC(=O)C(C)OC(=O)CCN=C2NS(=O)(=O)c3ccccc32)cc1 (centres undefined)	none
O=C(CCS(=O)(=O)c1ccccc1)Nc1ccc(F)cc1F	none
CCc1nnc(NC(=O)c2oc3cc(C)c(C)cc3c2C)s1	LEDGF integ inh 16 | IN multimer act inactive | TRFRET interf inactive | LEDGF integ conf inactive
COC(=O)[C@H](Cc1ccccc1)NC(=O)c1ccc2ccccc2n1	none
CCOC(=O)c1c(C)c(C(=O)NC2CCCCCC2)c(C)n1C	LEDGF integ inh 66 | IN multimer act inactive | TRFRET interf inactive | LEDGF integ conf inactive
Cc1ccc(NC(=O)CSc2ncn[nH]2)cc1	none
Cc1cc(CNC(=O)Cn2cc([N+](=O)[O-])cn2)c2ccccc2n1	LEDGF integ inh 17 | IN multimer act inactive | TRFRET interf inactive | LEDGF integ conf inactive
O=C(OCc1cn(Cc2ccccc2)nn1)N1CCCC1	none
NC(=O)CSCc1cccc(Br)c1	LEDGF integ inh 33 | IN multimer act inactive | TRFRET interf inactive | LEDGF integ conf inactive
COc1ccc(-n2c(SCC(=O)Nc3ccc(S(=O)(=O)Nc4nccs4)cc3)nnc2-c2ccccc2)cc1	none
CCc1ccc(NC(=O)COC(=O)/C=C/c2ccco2)cc1	LEDGF integ inh 27, UHRF1 MBD2 ctr 25 | IN multimer act inactive | TRFRET interf inactive | LEDGF integ conf inactive
CC(C)(C)c1ccc(S(=O)(=O)N2CCCC(C(=O)NCc3ccco3)C2)cc1 (centres undefined)	none
CNC(=S)NCCN1CCOCC1	none
CN(C)S(=O)(=O)N1CCN(C(=O)N(c2ccccc2)c2ccccc2)CC1	LEDGF integ inh 71 | IN multimer act inactive | TRFRET interf inactive | LEDGF integ conf inactive
COc1ccc(C(=O)OCC(=O)NC2CCCCCCC2)cc1OC	LEDGF integ inh 27 | IN multimer act inactive | TRFRET interf inactive | LEDGF integ conf inactive
CCCCCc1ccc(NC(=O)O[C@@H]2CC[C@@]34CCCN3C(=O)CCC[C@H]4C2)cc1	none
Cc1cccc(NC(=S)Nc2ccc(N3CCOCC3)cc2)c1C	LEDGF integ inh 21 | IN multimer act inactive | TRFRET interf inactive | LEDGF integ conf inactive
CCOC1=C2[C@@H](CN(S(=O)(=O)c3ccccc3C)[C@H]2c2ccc(Cl)cc2)[C@H]2C(=O)N(c3ccccc3)C(=O)[C@H]2C1	LEDGF integ inh 37 | IN multimer act inactive | TRFRET interf inactive | LEDGF integ conf inactive
O=C(CCl)Nc1ccc(S(=O)(=O)NC2=NCCCCC2)cc1	LEDGF integ inh 17 | IN multimer act inactive | TRFRET interf inactive | LEDGF integ conf inactive
C=CCN(CC#CC1=CCCCC1)CC1CC1	none
CC(=O)c1c(C)[nH]c(C(=O)OCC(=O)NCCc2ccc(F)cc2)c1C	none
CCC(=O)c1ccc(OCC(O)Cn2cnc3ccccc32)cc1 (centres undefined)	LEDGF integ inh 36 | IN multimer act 11 | TRFRET interf inactive | LEDGF integ conf inactive
Cc1ccc(-c2nc3c(Cl)cc(C(F)(F)F)cn3c2Cc2ccccc2C(F)(F)F)cc1	none
COC(=O)c1cccc(NC(=O)Cn2nnc3ccccc32)c1	LEDGF integ inh 19 | IN multimer act inactive | TRFRET interf inactive | LEDGF integ conf inactive
Brc1ccc(C2=Nc3cccc4cccc(c34)N2)o1	LEDGF integ inh 42 | IN multimer act inactive | TRFRET interf inactive | LEDGF integ conf inactive
O=S1(=O)N[C@H](Cc2ccccc2)COc2cccc(N3CCCCC3)c21	LEDGF integ inh 39, UHRF1 MBD2 ctr 22 | IN multimer act inactive | TRFRET interf inactive | LEDGF integ conf inactive
COC(=O)C1CN(Cc2cn(CCOC(C)=O)nn2)CCS(=O)(=O)N1Cc1ccc(Cl)cc1 (centres undefined)	none
CCOc1ccc(-n2c(SCC(=O)Nc3ccc(S(=O)(=O)Nc4cc(C)nc(C)n4)cc3)nnc2-c2ccc(C)cc2)cc1	none
CC1C/C=C/C=C/C=C/C=C/C(O[C@@H]2O[C@H](C)[C@@H](O)[C@H](N)[C@@H]2O)CC2OC(O)(CC(O)CC3OC3/C=C/C(=O)O1)CC(O)C2C(=O)O (some centres undefined)	LEDGF integ inh 21 | IN multimer act inactive | TRFRET interf inactive | LEDGF integ conf 35
O=C(O)c1ccc(/C=N/Nc2ccc(Cl)nn2)cc1	LEDGF integ inh 21 | IN multimer act inactive | TRFRET interf inactive | LEDGF integ conf inactive
O=C(NC1CCCCN(Cc2cccc(Cl)c2)C1=O)c1cccc(C(F)(F)F)c1 (centres undefined)	none
Cc1cccc(C(=O)NC(=S)Nc2ccc(N3CCOCC3)cc2)c1	LEDGF integ inh 20 | IN multimer act inactive | TRFRET interf inactive | LEDGF integ conf inactive
N=c1c(C(=O)NCCc2ccccc2)cc2c(=O)n3ccccc3nc2n1Cc1ccco1	LEDGF integ inh 17 | IN multimer act inactive | TRFRET interf inactive | LEDGF integ conf inactive
O=C(CSc1nc2ccccc2o1)NC(=O)NCc1ccccc1	LEDGF integ inh 29 | IN multimer act inactive | TRFRET interf inactive | LEDGF integ conf inactive
COc1ccccc1N1CCN(S(=O)(=O)c2ccc3c(c2)CCC(=O)N3)CC1	none
C/C(=N\NC(=O)c1ccc([N+](=O)[O-])cc1)c1c(O)cc(C)oc1=O	none
O=c1cc(CN2CCC(Cc3ccccc3)CC2)nc2sccn12	none
CC(C)C(=O)N1CC[C@H]2[C@H](CCCN2Cc2ccc(F)cc2)C1	none
COc1ccc(C#CCN(Cc2ccc(OC)cc2OC)C(N)=NC(=O)CCc2ccccc2)cc1	none
COc1ccccc1C(=O)NC1CCCCN(Cc2cccc(F)c2)C1=O (centres undefined)	none
Cc1cccn2cc(CCNC(=O)c3ccco3)nc12	none

Assay outcomes: PubChem BioAssay, The Scripps Research Institute Molecular Screening Center
